D1 antag – blocks dopamine activation of the human D1 receptor | P21728 | HEK293 TREx D1 cells, calcium flux, dopamine EC80; active compounds read low | activity change, negative = inhibition, % at 10 µM | 360,000 compounds, 3.2% hits | AID 504652; in the data active = activity change below about -30%
Target sequence (P21728 whole entry, looked up): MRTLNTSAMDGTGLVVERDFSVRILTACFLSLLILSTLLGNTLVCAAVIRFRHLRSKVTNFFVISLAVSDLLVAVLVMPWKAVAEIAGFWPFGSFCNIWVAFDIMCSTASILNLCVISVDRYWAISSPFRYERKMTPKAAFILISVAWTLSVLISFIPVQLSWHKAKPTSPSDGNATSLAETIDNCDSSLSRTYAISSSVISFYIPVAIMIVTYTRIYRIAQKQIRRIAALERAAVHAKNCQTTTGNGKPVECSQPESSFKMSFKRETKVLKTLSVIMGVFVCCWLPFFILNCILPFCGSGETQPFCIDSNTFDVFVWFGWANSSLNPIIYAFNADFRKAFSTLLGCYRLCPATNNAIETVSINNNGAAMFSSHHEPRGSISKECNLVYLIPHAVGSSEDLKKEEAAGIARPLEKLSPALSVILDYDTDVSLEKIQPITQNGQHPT
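Inducible Hek293 Trex D1 cells (tetracycline, overnight, 30 C). Calcium dye 30–90 min RT. Antagonist mode: EC80 dopamine added after 180 s compound read.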
LDHA inh – inhibitors of human lactate dehydrogenase A; AID 1347041; activity change, % (values are at about 110 or 230 µM); 480,000 compounds, 0.15% hits; purified LDHA, NADH/diaphorase-resazurin fluorescence; active compounds read low; P00338; in the data active = activity change below about -30%
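LDH5 2 nM; NADH 0.06 mM, pyruvate 0.2 mM; 200 mM Tris pH 7.4, EDTA, Tween-20; 5 min RT. Detection: diaphorase 0.133 mg/mL + resazurin 37 µM, fluorescence ex540/em590 at 0 and 20 min; normalized to enzyme-free and DMSO wells.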
D1 potentiator – enhances dopamine response at the human D1 receptor; P21728; HEK293 TREx D1 cells, calcium flux, dopamine EC20 potentiation; potentiation, % at 10 µM; 360,000 compounds, 0.036% hits; AID 504651; in the data active = potentiation above about 30%
TRHR ag – activates the human TRH receptor | TRHR cells, calcium flux fluo-8, FDSS agonist mode | activation, % at 2 µM | 360,000 compounds, 0.18% hits | P34981
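Steps: seed TRHR cells overnight; add fluo-8 no-wash Ca dye, RT 30 min–1.5 h; record 10 s baseline; pin-transfer compounds; monitor fluorescence 1 cycle/s for the agonist window. Calcium increases flag candidate agonists.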
D1 ag – human D1 receptor agonism; HEK293 T-REx D1 cells, calcium flux, agonist mode; AID 504660; 360,000 compounds, 1% hits; P21728; activation, % at 2 µM
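Agonism was scored from calcium flux recorded over 180 s (1 read/s) after pintool compound addition, following a 10-cycle baseline. Cells were inducible force-coupled HEK293 TREx D1, plated overnight at 30 C and loaded with no-wash calcium dye.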
TRHR PAM – allosteric enhancers of human TRH receptor | P34981 | TRHR cells, fluo-8 calcium fluorescence, EC20 TRH enhancement | enhancement, % at 2 µM | 360,000 compounds, 0.66% hits | AID 493056; in the data active = enhancement above about 30%
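Enhancer read-out: after compound pinning and an initial kinetic agonist-mode read, an EC20 of TRH (10 nM final) was injected and fluo-8 calcium signal (Ex 480/Em 530) followed at 1 s/cycle for 100 cycles in TRHR-expressing cells.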
Large screens that a line does not name were inactive; ! = repeats disagree. Rows were chosen to be rich in hits. Some 3.6% of all compounds tested hit in one or more screens of this group. Cut-off read from the data, not from the text of the source, unless noted: active = activation above about 30%; inactive = the rest.

Cc1cc(C)c(C(=O)N(C)CC2CCCN(CCc3ccccc3F)C2)o1 (stereo unspecified)	D1 antag -67
CC(=O)c1ccc(NC(=O)C(C)Sc2ncnc3ccccc23)cc1 (stereo unspecified)	none (no result: D1 antag, D1 potentiator, TRHR ag, D1 ag, TRHR PAM)
Cn1nc(C(=O)N2CCN(c3ccccc3F)CC2)c2c1-c1ccccc1SC2	D1 antag -35
CC1=CC(C)(C)NC(=S)N1c1cc(C)ccc1C	none (no result: D1 antag, D1 potentiator, TRHR ag, D1 ag, TRHR PAM)
COc1cc2cc(CNc3ccccc3)c(=O)n(CC(=O)Nc3ccccc3)c2cc1OC	D1 ag 37
CC(C)(C)c1ccc(C(=O)NCCOc2ccccc2)cc1	D1 antag -31
CCOc1ccccc1N(C)C(=O)Cn1cnc2onc(-c3ccc(F)cc3)c2c1=O	D1 antag -31
COC(=O)c1cc(NC(=O)Nc2ccc3snnc3c2)cc(C(=O)OC)c1	none
O=C1c2ccccc2C(=O)N1CSc1nnnn1-c1ccccc1	none
CCc1c(C(=O)NC(C)C)csc1C	none (no result: D1 antag, D1 potentiator, TRHR ag, D1 ag, TRHR PAM)
CCOc1ccc(OCC(=O)NCCS(=O)(=O)N2CCN(c3ccccc3)CC2)cc1	none (no result: D1 antag, D1 potentiator, TRHR ag, D1 ag, TRHR PAM)
Cc1ccccc1-c1ccc(C(=O)NCc2ccccc2)o1	D1 antag -42
CSc1nc(N)nc(SCCS(=O)(=O)c2ccc(Cl)cc2)c1C#N	D1 antag -31
C/C(=N\O)c1ccc(Cl)cc1Cl	none
CCOC(=O)c1ccc(NC(=S)NNC(C)(C)C)cc1	D1 antag -36
CC(NC(=O)c1ccco1)C(=O)N1CCN(C(c2ccccc2)c2ccccc2)CC1 (stereo unspecified)	D1 antag -32.2
CCOC(=O)c1cnc2ccccc2c1Nc1cccc(OC)c1	D1 antag -35
CCN(CC(=O)Nc1ccc(NC(C)=O)cc1)C(=O)CCCN1C(=O)c2ccccc2C1=O	none
CC(NC(=O)c1ccc2c(c1)NC(=O)CS2)c1ccc2c(c1)CC(=O)N2 (stereo unspecified)	none (no result: D1 antag, D1 potentiator, TRHR ag, D1 ag, TRHR PAM)
COc1cc(Cl)c(C)cc1NC(=O)c1cc2c(s1)-c1c(C)cccc1OC2	none
Cc1nn(Cc2ccccc2Cl)c(C)c1NC(=O)/C=C/c1cnn(C)c1	none
COc1ccccc1-c1nnc(C2CCN(S(=O)(=O)c3cccc([N+](=O)[O-])c3)CC2)o1	none
Cc1ccc(OCCn2nc3ccccc3n2)c(C)c1	TRHR PAM 39.4
COc1ccc(N2C(=O)CC(Nc3cccc([N+](=O)[O-])c3)C2=O)cc1 (stereo unspecified)	D1 antag -33
COc1ccccc1C(CNC(=O)c1ccc(C)c(S(=O)(=O)N2CCCCC2)c1)N1CCCC1 (stereo unspecified)	D1 antag -44.9
Fc1cccc(Cl)c1Cn1nnc(-c2ccc(N3CCOCC3)cc2)n1	D1 antag -36
CC1=CC(C)(C)N2C(=O)C(=Nc3ccc(O)cc3)c3cccc1c32	D1 antag -36
CN(Cc1ccc(F)cc1)C(=O)CN1CCN(S(=O)(=O)c2ccc3c(c2)OCCCO3)CC1	none (no result: D1 antag, D1 potentiator, TRHR ag, D1 ag, TRHR PAM)
CCOc1ccc(C2c3c(ncn(-c4ccccc4)c3=N)Oc3ccc4ccccc4c32)cc1OCC (stereo unspecified)	none (no result: D1 antag, D1 potentiator, TRHR ag, D1 ag, TRHR PAM)
CCOc1ccc(Cl)cc1S(=O)(=O)n1nnc2ccccc21	D1 antag -38.9
CCOC(=O)CNC(=O)NCc1cccn1Cc1c(C)cc(C)cc1C	none (no result: D1 antag, D1 potentiator, TRHR ag, D1 ag, TRHR PAM)
Cc1ccc2occ(CC(=O)Nc3ccc(S(N)(=O)=O)cc3)c2c1	none
O=C(CCOc1ccccc1)Nc1ccccc1[N+](=O)[O-]	none
COC(=O)CNc1ccc(C(=O)OC)cc1	none (no result: D1 antag, D1 potentiator, TRHR ag, D1 ag, TRHR PAM)
CCC(=O)c1ccc(N2CCOCC2)c(F)c1	none (no result: D1 antag, D1 potentiator, TRHR ag, D1 ag, TRHR PAM)
CCc1ccc(OCC(=O)Nc2ccc(S(=O)(=O)N3CCOCC3)cc2)cc1	D1 ag 44
CN(C(=O)CSc1nc2ccccc2[nH]1)c1ccc(F)cc1	D1 antag -38
CCN1C(=O)c2ccccc2Sc2ccc(NC(=O)c3ccc(C)c(F)c3)cc21	D1 antag -72
CCN1CCN(CCOCCOc2ccccc2)CC1	LDHA inh -30
COc1cc(C(=O)NCCOc2ccccc2)cc(OC)c1OC	none
CN1CCN(S(=O)(=O)c2ccc(NC(=S)NC(=O)c3ccccc3)cc2)CC1	none
Cc1nn(-c2ccccc2)c2sc(C(=O)NC3CCCCC3)cc12	D1 antag -52
CCN(CC)S(=O)(=O)c1ccc2[nH]cc(C(=O)NCCC3=CCCCC3)c(=O)c2c1	D1 antag -34
O=C(NN=C1CCCC1)c1cc(Br)ccc1O	none
O=C(COC(=O)COc1ccc(Cl)cc1)NC1CCCCC1	none
O=C(NCCc1ccc(Cl)cc1)Nc1ccc(Cl)cc1	D1 antag -34
CCNC(=O)CN1CCN(C(=O)CCc2ncc(-c3ccc(Cl)cc3)o2)CC1	none (no result: D1 antag, D1 potentiator, TRHR ag, D1 ag, TRHR PAM)
NCC/C=C1/c2ccccc2CSc2ccccc21	none
COc1ccc(CCNC(=S)NC2CCN(Cc3ccccc3)CC2)cc1	D1 ag 42
CCOC(=O)c1ccc(CN(Cc2ccc(F)cc2)S(=O)(=O)c2ccc(F)cc2)cc1	none
O=C(/C=C/c1ccc(Cl)cc1Cl)Nc1cccc(S(=O)(=O)NC2=NCCC2)c1	D1 antag -31
Cc1ccc(CCNC(=O)C2CC(c3cccc(F)c3)=NO2)cc1 (stereo unspecified)	D1 antag -62
Cc1cc(C)c(C(N)CO)cc1C (stereo unspecified)	none (no result: D1 antag, D1 potentiator, TRHR ag, D1 ag, TRHR PAM)
CCn1nc(-c2ccccc2)c2nc3ccccc3nc21	D1 ag 98
Cc1ccc(S(=O)(=O)N(Cc2ccc(C(=O)NC3CC3)cc2)C2CC2)c(C)c1	none (no result: D1 antag, D1 potentiator, TRHR ag, D1 ag, TRHR PAM)
CC1CCCCN1S(=O)(=O)Cc1ccccc1Cl (stereo unspecified)	D1 antag -87
O=C(CSc1nc2c([nH]c3ccccc32)c(=O)n1-c1ccccc1)N1CCc2ccccc21	none
CCc1cc2c(=O)[nH]c(Cc3ccccc3)nc2s1	none
O=C(Nc1nnc(-c2ccccc2)o1)Nc1ccc(F)cc1F	D1 antag -31
Cc1ccc(-c2nnc(Nc3ccc(O)cc3)c3ccccc23)cc1S(=O)(=O)N1CCCCC1	TRHR PAM 30
O=C(Nc1ccccc1O)c1ccc(NC(=O)C2CC2)cc1	D1 antag -33
CCOc1ccccc1CNC(=O)CC(C)n1nc(C)cc1C (stereo unspecified)	none (no result: D1 antag, D1 potentiator, TRHR ag, D1 ag, TRHR PAM)
C/C(O)=c1/cnc2nc3ccccc3n2c1=O	D1 antag -43.5
Cc1ccc(-n2ccc(=O)c(C(=O)Nc3ccc(S(=O)(=O)Nc4onc(C)c4C)cc3)n2)cc1	LDHA inh -62
COc1ccc(C(C)(C)C)cc1NC(=O)c1ccc2c(c1)NC(=O)CS2	none (no result: D1 antag, D1 potentiator, TRHR ag, D1 ag, TRHR PAM)
